A selection: hits, their analogues and other compounds. The true share with any hit is near 12%.
G9a inh = blocks human histone lysine methyltransferase G9a | Q96KQ7 | G9a H3K9 monomethylation, AlphaScreen, 2 h | Potency, µM (titrated, usually from 102 µM), for inactives: top-dose activity, negative = inhibition, actives largely listed as inhibitors | hit rate 8.8% among 350,000 | AID 504332; further: on the % scale 0 is the no-effect control and ±100 the full control effect; nearly all actives have a fitted effect of over 75% in size
Target sequence (Q96KQ7 913-1193 limits assumed): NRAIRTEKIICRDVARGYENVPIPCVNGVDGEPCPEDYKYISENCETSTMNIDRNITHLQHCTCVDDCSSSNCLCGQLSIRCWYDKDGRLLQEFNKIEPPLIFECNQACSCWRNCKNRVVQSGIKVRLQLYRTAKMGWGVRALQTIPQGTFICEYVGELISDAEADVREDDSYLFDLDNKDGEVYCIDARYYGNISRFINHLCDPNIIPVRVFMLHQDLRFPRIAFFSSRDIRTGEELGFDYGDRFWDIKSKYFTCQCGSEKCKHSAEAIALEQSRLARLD
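Signal arises when biotinylated H3K9 peptide, once monomethylated, bridges streptavidin donor and antibody-captured acceptor beads. Enzyme at 20 nM was preincubated 15 min with test compounds; peptide 500 nM and SAM 20 uM then reacted for 2 h.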
Sfp PPTase inh = inhibitors of Bacillus subtilis Sfp phosphopantetheinyl transferase | Biochemical Sfp PPTase activity, qHTS | Potency, µM, for inactives: largest response in the series, negative = inhibition, usual class: inhibitors | hit rate 3.5% among 310,000;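 further: the enzyme is Sfp with the accession as filed and its product quenches rhodamine fluorescence; 0% = enzyme reaction without inhibitor and -100% = no enzyme wells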
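Buffer: 50 mM Hepes-Na pH 7.6, 10 mM MgCl2, 0.01% Nonidet P-40, 0.01% BSA. Enzyme 15 nM, pre-exposed to compound 15 min; substrates then added and fluorescence change tracked over 30 min.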
HP1b chromo inh = inhibitors of HP1-beta chromodomain binding to methylated histone tails. P83916. AlphaScreen HP1-beta / biotin-H3K9me3 peptide binding. Potency, µM (doses to about 114 µM), for inactives: at the highest dose activity change, negative = inhibition, most hits filed as inhibitors. hit rate 0.56% among 390,000. AID 540317; further: nearly all actives have a fitted effect of over 70% in size
Target sequence (P83916 whole entry, looked up): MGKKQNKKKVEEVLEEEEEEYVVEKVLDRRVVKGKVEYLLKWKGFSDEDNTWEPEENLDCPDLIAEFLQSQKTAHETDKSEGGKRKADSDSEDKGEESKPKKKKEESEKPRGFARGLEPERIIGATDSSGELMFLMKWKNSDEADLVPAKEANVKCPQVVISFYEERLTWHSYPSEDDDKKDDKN
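HP1-beta protein (50 nM final) preincubated 30 min at room temperature with biotinylated H3(1-18)K9me3 peptide (50 nM) in PBS pH 7.4, 0.01% Tween-20, then compound added for 30 min. AlphaScreen streptavidin donor/nickel chelate acceptor beads (10 ug/mL final), 30 min dark, luminescence read.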
BAZ2B inh = inhibitors of human BAZ2B bromodomain. Potency, µM (titrated, usually from 114 µM), for inactives: at the top dose activity change, negative = inhibition, hits mostly inhibitors. Q9UIF8. hit rate 4.4% among 360,000. AlphaScreen BAZ2B-H3K14Ac peptide displacement; further: on the % scale 0 is the no-effect control and ±100 the full control effect; nearly all actives have a fitted effect of over 60% in size
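BAZ2B 50 nM plus b-H3(5-23)K14Ac 50 nM, PBS pH 7.4/0.01% Tween-20, 30 min RT; compound added (max 110 uM), 30 min RT; streptavidin donor/Ni-chelate acceptor beads 10 ug/mL final, 20 min dark; AlphaScreen read.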
JMJD2A Tudor inh = inhibitors of human JMJD2A Tudor domain; O75164; AlphaScreen JMJD2A-Tudor / H3K4me3 peptide binding; Potency, µM (doses to about 114 µM), for inactives: at the highest dose activity change, negative = inhibition, usual class: inhibitors; hit rate 4.4% among 390,000; further: on the % scale 0 is the no-effect control and ±100 the full control effect; nearly all actives have a fitted effect of over 50% in size
An asterisk follows results filed as active; u = inconclusive; x = not tested or not shown; ! = not confirmed by another sample; [ ] = remark or other dose. The call rests on the fitted dose curve; in most records, active means well fitted curve in the direction sought with a large enough effect; inconclusive means small, poorly fitted or top-dose-only effect, or another doubt; inactive means no such curve, though single readings can be large; an effect the other way counts as inactive or inconclusive. Potency means the concentration at half of the fitted maximal effect.

SMILES | G9a inh | Sfp PPTase inh | HP1b chromo inh | BAZ2B inh | JMJD2A Tudor inh
CCN(CC)S(=O)(=O)c1cccc(C(=O)N/N=C/c2ccc(O)c(O)c2O)c1 | 1.8µM* | -106% | u | 40µM* | u
O=C(Nc1ccc(N2CCCCC2)c(Cl)c1)c1ccc(N2CCOCC2)c([N+](=O)[O-])c1 | -11%[0.501 µM] | 6% | -31% | 6% | u
COc1ccccc1C(=O)NS(=O)(=O)c1ccc(C)cc1 | x | x | 44% | x | -13%
CC(Oc1ccc(Cl)cc1)C(=O)N1CCN(C(=O)c2ccco2)CC1 (configuration not stated) | 18%[12.7 µM] | x | 13% | 12% | -7%
Clc1cc(Br)ccc1OCCn1ccnc1 | 8.9µM* | -17% | u | 22µM* | 3.2µM*
COc1ccc2c(c1OC)C(Cc1ccccc1)N1CCc3cc4c(cc3C1=C2)OCO4 (configuration not stated) | x | 50µM* | x | x | x
O=C(CCCCCN1C(=O)c2cccc3cccc(c23)C1=O)NO | 16%[59 µM] | 4% | x | x | x
CN(CC(=O)Nc1cccc(F)c1)C(=O)c1ccc2c(c1)OCCO2 | 10µM* | x | 35% | -9% | 1%
O=C(COC(=O)c1cc(-c2cccs2)nn1-c1ccccc1)Nc1ccc(Cl)c([N+](=O)[O-])c1 | 40µM* | 18% | 11% | 1% | -18%
CCN1/C(=C/C(C)=C/c2sc3ccccc3[n+]2CC)Sc2ccccc21 | 18µM* | 32µM* | u | 22µM* | 18µM*
O=c1c2sc3ccccc3c2[nH]c(=S)n1CCN1CCOCC1 | 3.5µM* | 45µM* | 21% | -21% | u
CCOC(=O)C(C)(C)N(Cc1ccc(C)cc1)S(=O)(=O)c1ccc(Cl)c([N+](=O)[O-])c1 | u | -4% | -8% | -10% | -27%
CCCNC(=O)OC[C@H]1O[C@H](CCO/N=C/c2ccc(C(=O)N3[C@H](c4ccc(C)cc4)[C@@H](C)CC[C@H]3C(=O)OC)cc2)C=C[C@@H]1Oc1ccc(OC)cc1 | 71µM* | 22% | x | -36% | x
COc1ccc(NC(=O)/C(Cl)=C(/Cl)S(=O)Cc2ccc(Cl)cc2)cn1 (configuration not stated) | 11µM* | 11µM* | 50% | -15% | -28%
Cn1ncc(Cl)c1C(=O)N1CCN(C23CC4CC(CC(C4)C2)C3)CC1 | x | 13% | 4% | -8% | 89µM*
Cc1cc(C)n(-c2nnc(C)n2/N=C/c2cc(Br)ccc2OCc2ccccc2)n1 | u | 28µM* | 8% | -38% | -32%
C(=N\Nc1nc2ccccc2[nH]1)/c1ccccc1 | -12%[12.7 µM] | -8% | 30% | -22% | -17%
CCN(CC)C(=O)c1ccc(S(=O)(=O)NCc2cccnc2)cc1 | 79µM* | -6% | 13% | -1% | -16%
Cc1ccc(/C=[N+](\[O-])c2ccccc2C)o1 | 6% | 9% | 43% | -19% | 12%
CC1CCC2C(=O)N(c3cccc(C(=O)Nc4ccc(F)cc4)c3)C(=O)C2C1 (configuration not stated) | x | 13% | 12% | -9% | -7%
O=C(Nc1ccc(O)cc1)c1ccc2c(c1)C(=O)N(Cc1ccco1)C2=O | -12%[59 µM] | -12% | -15% | u | u
O=C(O)c1ccccc1Nc1ccc([N+](=O)[O-])cc1 | u | 17% | 41% | -30% | -9%
COC(=O)c1cccc(NC(=S)Nc2cc(Cl)ccc2OC)c1 | x | 20µM* | u | -14% | -20%
CC(=O)NN1C(=O)/C(=C\c2ccccc2)SC1=S | 12% | 13% | 25% | -29% | -26%
COc1cccc(Cn2c(=O)c(-c3ccc(F)cc3)nc3cncnc32)c1 | 4%[0.501 µM] | -8% | x | x | x
SMILES | G9a inh | Sfp PPTase inh | HP1b chromo inh | BAZ2B inh | JMJD2A Tudor inh
CCn1cc(/C=C(\NC(=O)c2ccc(OC)cc2)C(=O)NCCCn2ccnc2)c2ccccc21 | -4%[59 µM] | x | -10% | u | u
Cc1nc(S/C(=C\c2ccc(-c3ccc(C(=O)O)c(Cl)c3)o2)C(=O)O)n[nH]1 | 4µM* | 6.3µM* | 20µM* | 14µM* | 25µM*
CN(C)c1ccc(C2CC(=O)NC3=C2C(=O)CC(C)(C)C3)cc1 (configuration not stated) | u | 12% | 8% | -19% | -17%
COc1ccc(N2CCN(S(=O)(=O)c3cccs3)CC2)cc1 | 25µM* | 2% | -9% | -35% | -34%
CCOc1ccc(NC(=O)c2c(NC(=O)CNCCN3CCOCC3)sc3c2CCC3)cc1 | 40µM* | 4% | 3% | 45µM* | 79µM*
COc1cccc(CNc2sc3c(c2C(=O)Nc2ccc(OC)cc2OC)CCC3)c1 | 13µM* | x | u | -18% | u
CCNc1nc(NCc2ccc(F)cc2)c2cnn(C)c2n1 | -4%[59 µM] | x | 20% | -12% | 50µM*
O=C(CCc1nc2ccccc2c(=O)[nH]1)NCCN1C(=O)S/C(=C\c2ccc(Cl)cc2Cl)C1=O | u | x | 16% | 19% | -19%
S=C(Nc1ccc(Cl)cc1)N(CCCN1CCOCC1)Cc1ccco1 | -10%[59 µM] | 7% | -3% | -21% | -18%
O=C(O)/C(=C\c1ccc(Cl)cc1)c1ccc(S(=O)(=O)N2CCCC2)s1 | u | x | 7% | u | -24%
CCOC(=O)c1c(-c2ccc(C)cc2)csc1NC(=O)C1CC=CCC1C(=O)O (configuration not stated) | u | -15% | -18% | 3%[57.1 µM] | -33%
COc1ccc(-c2c(C(F)(F)F)nn(C)c2NC(=O)c2cccnc2)cc1 | 12% | 10% | 30% | -3% | -2%
CCC(=O)NC(c1ccc(OC)cc1)c1cc(Cl)c2cccnc2c1O (configuration not stated) | -1% | 5% | 46% | -5% | -15%
COc1ccccc1NC(=O)CSc1nnc(C2CCCCC2)n1N | 19% | 6% | 6% | -7% | -30%
Clc1ccc(C=NN2CCCCCC2)cc1Cl | x | x | 17% | x | u
COC(=O)c1ccc(C)c(NC(=O)CCc2ccc(OC)cc2)c1 | -6%[59 µM] | 89µM* | 22% | -6% | -18%
Oc1cccc(CN2CCOCC2)c1O | x | x | 71µM* | x | 10µM*
Cc1ccc(S(=O)(=O)CC(=O)Nc2sc3c(c2C(N)=O)CCCC3)cc1 | -22%[59 µM] | x | 32% | -2% | -34%
COc1ccccc1CNS(=O)(=O)c1ccc2[nH]c3c(c2c1)CCCCC3 | -7%[59 µM] | x | -15% | 18%[57.1 µM] | u
CCOC(=O)C1CCN(C(=O)c2cccc(NS(=O)(=O)c3ccc(F)c(F)c3)c2)CC1 | 50µM* | u | 22% | -20% | -13%
COc1ccc(CC(=O)NNS(=O)(=O)c2ccc3ccccc3c2)cc1OC | 9%[59 µM] | 4% | 22% | 1% | -9%
O=C(CCc1ccccc1)NNC(=S)NCCc1ccccc1 | -11% | 16% | u | -10% | -16%
CCN1CCN(CC(O)COC(c2ccccc2)c2ccccc2C)CC1 (configuration not stated) | 3.2µM* | u | u | 22µM* | 5.6µM*

Assay outcomes deposited in PubChem BioAssay by National Center for Advancing Translational Sciences (NCATS).
